PubChem BioAssay (Tox21)
Where “and” joins values, the source holds several entries; their conditions need not be identical. Equal entries are not always repeated. Results filed as inconclusive are left out. Some structures have more than one record in an assay (separate samples or runs), and their calls can disagree. Calls of active or inactive are those of the source. Unless noted, the call rests on the fitted dose curve; in most records, active means well fitted curve in the direction sought with a large enough effect in the repeat runs; inconclusive means weak or mixed curves; inactive means no such curve, though single readings can be large; an effect the other way counts as inactive or inconclusive.

How the values were obtained:
[1] = qHTS assay to identify small molecule antagonists of the glucocorticoid receptor (GR) signaling pathway - cell viability counter screen (AID 720693); further: nearly all actives have a fitted effect of over 55% in size; further: potency means the concentration at half of the fitted maximal effect
[2] = qHTS assay for identifying genotoxic compounds that show differential cytotoxicity against isogenic chicken DT40 cell lines with known DNA damage response pathways - wild type cell line (AID 743012); further: nearly all actives have a fitted effect of over 60% in size; further: potency means the concentration at half of the fitted maximal effect
In short: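 Using parental DT40 (300 cells/well), compounds delivered in DMSO incubate 40 h at 37 C/5% CO2. CellTiter-Glo reagent then stands 30 min at room temperature, and luminescence gives cell viability.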

[3] = qHTS assay for identifying genotoxic compounds that show differential cytotoxicity against isogenic chicken DT40 cell lines with known DNA damage response pathways - Rev3 mutant cell line (AID 743014); further: nearly all actives have a fitted effect of over 55% in size; further: potency means the concentration at half of the fitted maximal effect
[4] = qHTS assay for identifying genotoxic compounds that show differential cytotoxicity against isogenic chicken DT40 cell lines with known DNA damage response pathways - Rad54/Ku70 mutant cell line (AID 743015); further: nearly all actives have a fitted effect of over 60% in size; further: potency means the concentration at half of the fitted maximal effect
[5] = qHTS assay to identify small molecule antagonists of the androgen receptor (AR) signaling pathway - cell viability counter screen (AID 743033; further: nearly all actives have a fitted effect of over 45% in size)
[6] = qHTS assay to identify small molecule antagonists of the androgen receptor (AR) signaling pathway using the MDA cell line - cell viability counter screen (AID 743041; further: nearly all actives have a fitted effect of over 45% in size)
In short: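 MDA-kb2 AR-luc human breast carcinoma cells (MMTV-luciferase, AR/GR responsive) were treated with compounds plus R1881 agonist for 16 h at 37 °C. Viability was read as CellTiter-Fluor fluorescence in the same wells as the reporter assay.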

[7] = qHTS assay to identify small molecule antagonists of the thyroid receptor (TR) signaling pathway - cell viability counter screen (AID 743064); further: nearly all actives have a fitted effect of over 50% in size; further: potency means the concentration at half of the fitted maximal effect
In short: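 In-well cytotoxicity read by CellTiter-Fluor (30 min, 37 C) following 23.5 h exposure of GH3 cells bearing a TRE-luciferase sensor. Compounds were added alongside 1 nM (final) T3 to drive TR transactivation.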

[8] = qHTS assay to identify small molecule antagonists of the thyroid receptor (TR) signaling pathway (AID 743065); further: nearly all actives have a fitted effect of over 55% in size; further: potency means the concentration at half of the fitted maximal effect
In short: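 GH3.TRE-Luc rat pituitary cells carrying two TR response elements driving luciferase were plated for 4 h, given compound plus 1 nM T3 (final), and incubated 23.5 h at 37 C. ONE-Glo luminescence measured reporter inhibition; CellTiter-Fluor fluorescence tracked cytotoxicity.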

[9] = test system: thyroid hormone receptor (rat, GH3 cells); assay: qHTS assay to identify small molecule agonists of the thyroid receptor (TR) signaling pathway (AID 743066; calls by dose curve)
[10] = target: Estrogen receptor (Homo sapiens) (UniProt P03372); assay: qHTS assay to identify small molecule antagonists of the estrogen receptor alpha (ER-alpha) signaling pathway (AID 743069; active means well fitted curve in the direction sought with a large enough effect in the signal ratio in the repeat runs, not every such curve was filed as active; the % refers to the signal ratio)
In short: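 HEK293 cells stably carrying an ER-alpha-UAS-bla beta-lactamase reporter were pre-cultured overnight in 2% charcoal-stripped FBS medium. Test compounds in DMSO were added together with 17beta-estradiol for 18 hr at 37C. Read-out was fluorescence after 2 hr with LiveBLAzer B/G FRET substrate at room temperature.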

[11] = qHTS assay to identify small molecule antagonists of the estrogen receptor alpha (ER-alpha) signaling pathway - cell viability counter screen (AID 743074; calls by dose curve; further: nearly all actives have a fitted effect of over 45% in size)
[12] = target: Estrogen receptor (Homo sapiens) (UniProt P03372); assay: qHTS assay to identify small molecule agonists of the estrogen receptor alpha (ER-alpha) signaling pathway (AID 743075; calls by dose curve)
[13] = target: Estrogen receptor (Homo sapiens) (UniProt P03372); assay: qHTS assay to identify small molecule agonists of the estrogen receptor alpha (ER-alpha) signaling pathway using the BG1 cell line (AID 743079); further: nearly all actives have a fitted effect of over 20% in size
[14] = qHTS assay to identify small molecule antagonists of the estrogen receptor alpha (ER-alpha) signaling pathway using the BG1 cell line (AID 743080; calls by dose curve;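 further: BG1 cells stimulated with 17beta-estradiol alongside compound; series mostly up to about 70 µM; nearly all actives have a fitted effect of over 25% in size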)
In short: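 Endogenous full-length ER-alpha in BG1-Luc-4E2 cells drives a stably integrated 4×ERE luciferase gene; compounds were tested against 17beta-estradiol over 21.5 h, with luminescence and multiplexed viability fluorescence recorded.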

[15] = qHTS assay to identify small molecule antagonists of the estrogen receptor alpha (ER-alpha) signaling pathway using the BG1 cell line - cell viability counter screen (AID 743081);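 further: compound given together with 17beta-estradiol as the ER stimulus; nearly all actives have a fitted effect of over 45% in size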; further: potency means the concentration at half of the fitted maximal effect
[16] = target: Aromatase (Homo sapiens) (UniProt P11511); assay: qHTS assay to identify aromatase inhibitors (AID 743083); further: series mostly up to about 70 µM; nearly all actives have a fitted effect of over 55% in size
[17] = qHTS assay to identify aromatase inhibitors - cell viability counter screen (AID 743084); further: potency means the concentration at half of the fitted maximal effect
[18] = target: Androgen receptor (Homo sapiens) (UniProt P10275); assay: qHTS assay to identify small molecule agonists of the androgen receptor (AR) signaling pathway (AID 743036; active means well fitted activation curve with a large enough effect in the signal ratio in the repeat runs, with a control signal flat, not every such curve was filed as active; the % refers to the signal ratio)
In short: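 Activation was read as beta-lactamase FRET signal from LiveBLAzer B/G substrate, added for 2 h at room temperature. Before that, GeneBLAzer AR-UAS-bla GripTite (HEK293) cells had 16 h compound exposure at 37C.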

[19] = target: Androgen receptor (Homo sapiens) (UniProt P10275); assay: qHTS assay to identify small molecule agonists of the androgen receptor (AR) signaling pathway using the MDA cell line (AID 743040; further: nearly all actives have a fitted effect of over 20% in size)
In short: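 MDA-kb2 breast carcinoma cells stably carrying an MMTV-driven luciferase reporter (AR- and GR-responsive) were seeded and held 5 h at 37C, 0% CO2, then exposed to compounds in DMSO for 16 h. Luminescence was read 30 min after ONE-Glo addition.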

[20] = target: Androgen receptor (Homo sapiens) (UniProt P10275); assay: qHTS assay to identify small molecule antagonists of the androgen receptor (AR) signaling pathway using the MDA cell line (AID 743042; further: nearly all actives have a fitted effect of over 55% in size)
In short: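 MDA-kb2 cells (human breast carcinoma, stably carrying an MMTV-luciferase reporter responsive to AR and GR) were plated at 3,000 cells/well and preincubated 5 hr at 37C, then given compound plus R1881 agonist for 16 h. ONE-Glo luminescence was read.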

Measured: Potency

Sequence of Estrogen receptor (Homo sapiens) (P03372 whole entry, looked up): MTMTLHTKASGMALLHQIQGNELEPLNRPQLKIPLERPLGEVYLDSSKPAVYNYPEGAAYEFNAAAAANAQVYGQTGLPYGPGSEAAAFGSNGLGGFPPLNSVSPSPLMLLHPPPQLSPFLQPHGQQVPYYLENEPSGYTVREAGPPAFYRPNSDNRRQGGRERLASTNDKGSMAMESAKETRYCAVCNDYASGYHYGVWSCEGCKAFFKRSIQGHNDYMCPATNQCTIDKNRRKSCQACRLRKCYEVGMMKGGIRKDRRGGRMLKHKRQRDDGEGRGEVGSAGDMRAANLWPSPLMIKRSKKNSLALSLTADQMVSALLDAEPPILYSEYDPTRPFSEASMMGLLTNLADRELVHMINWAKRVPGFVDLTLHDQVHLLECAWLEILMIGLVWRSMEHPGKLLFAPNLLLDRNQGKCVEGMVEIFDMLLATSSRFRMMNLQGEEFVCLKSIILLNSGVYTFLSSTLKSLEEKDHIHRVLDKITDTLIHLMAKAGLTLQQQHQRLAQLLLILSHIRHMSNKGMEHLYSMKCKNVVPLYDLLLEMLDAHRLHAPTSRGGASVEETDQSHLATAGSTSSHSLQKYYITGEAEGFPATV
Sequence of Aromatase (Homo sapiens) (P11511 whole entry, looked up): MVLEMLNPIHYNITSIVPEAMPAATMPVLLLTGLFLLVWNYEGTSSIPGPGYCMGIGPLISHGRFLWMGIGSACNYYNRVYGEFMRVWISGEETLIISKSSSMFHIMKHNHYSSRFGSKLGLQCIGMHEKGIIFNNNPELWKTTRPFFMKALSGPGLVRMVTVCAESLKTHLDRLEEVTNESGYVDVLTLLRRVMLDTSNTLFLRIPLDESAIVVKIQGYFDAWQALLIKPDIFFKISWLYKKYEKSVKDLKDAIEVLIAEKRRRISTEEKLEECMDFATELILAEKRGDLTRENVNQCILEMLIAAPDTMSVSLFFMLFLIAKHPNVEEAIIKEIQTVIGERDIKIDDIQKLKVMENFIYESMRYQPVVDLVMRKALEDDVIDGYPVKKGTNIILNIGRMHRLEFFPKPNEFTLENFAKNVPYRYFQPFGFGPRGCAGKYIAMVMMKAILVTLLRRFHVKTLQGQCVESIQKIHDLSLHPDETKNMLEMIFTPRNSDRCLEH
Sequence of Androgen receptor (Homo sapiens) (P10275 whole entry, looked up): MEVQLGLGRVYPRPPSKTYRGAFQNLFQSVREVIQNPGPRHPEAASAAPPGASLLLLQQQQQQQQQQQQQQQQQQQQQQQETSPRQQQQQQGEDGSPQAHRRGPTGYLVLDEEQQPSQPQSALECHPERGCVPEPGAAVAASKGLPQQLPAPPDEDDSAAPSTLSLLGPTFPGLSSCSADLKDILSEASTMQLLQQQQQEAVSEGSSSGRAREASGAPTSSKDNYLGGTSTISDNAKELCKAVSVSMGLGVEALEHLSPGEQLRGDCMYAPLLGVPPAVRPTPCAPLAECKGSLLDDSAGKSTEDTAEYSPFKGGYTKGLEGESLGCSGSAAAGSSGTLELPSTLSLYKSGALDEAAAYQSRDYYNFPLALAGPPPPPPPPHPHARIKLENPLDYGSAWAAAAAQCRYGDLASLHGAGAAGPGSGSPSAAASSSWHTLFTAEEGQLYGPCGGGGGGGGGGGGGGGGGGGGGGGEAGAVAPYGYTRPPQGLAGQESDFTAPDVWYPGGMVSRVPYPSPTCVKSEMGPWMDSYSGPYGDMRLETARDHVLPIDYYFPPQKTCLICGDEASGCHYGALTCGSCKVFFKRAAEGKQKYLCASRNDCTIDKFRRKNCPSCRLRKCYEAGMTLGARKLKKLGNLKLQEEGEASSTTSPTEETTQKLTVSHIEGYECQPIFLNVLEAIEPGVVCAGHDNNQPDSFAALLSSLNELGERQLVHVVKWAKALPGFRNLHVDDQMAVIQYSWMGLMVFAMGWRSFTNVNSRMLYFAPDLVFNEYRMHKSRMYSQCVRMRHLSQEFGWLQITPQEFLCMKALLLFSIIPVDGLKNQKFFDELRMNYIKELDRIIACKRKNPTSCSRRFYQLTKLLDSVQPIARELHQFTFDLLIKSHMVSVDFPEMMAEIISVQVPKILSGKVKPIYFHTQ

COc1cc(NS(=O)(=O)c2ccc(N)cc2)nc(C)n1
not listed: [18] | [19] | [20]
inactive: all other assays above

C=Cc1ccc(OC(C)=O)cc1
not listed: [10] | [11]
inactive: all other assays above

CC1CCC(C(C)CS)CC1S (centres undefined)
active: [1] 49 µM
not listed: [10] | [12] | [13] | [14]
inactive: all other assays above

CCc1ccc(C)cc1
not listed: [7] | [10] | [12] | [13] | [14]
inactive: all other assays above

CC[C@H]1OC(=O)[C@H](C)[C@@H](O[C@H]2C[C@@](C)(OC)[C@@H](O)[C@H](C)O2)[C@H](C)[C@@H](O[C@@H]2O[C@H](C)C[C@H](N(C)C)[C@H]2O)[C@](C)(O)C[C@@H](C)/C(=N\OCOCCOC)[C@H](C)[C@@H](O)[C@]1(C)O
inactive and 32.1 µM (active): [7]
inactive and 14.3 µM (active): [2] | [4]
inactive and 8.07 µM (active): [3]
inactive and 10.2 µM (active): [17]
inactive and 18.1 µM (active): [15]
not listed: [10] | [18] | [19] | [20]
inactive: all other assays above

CCO[Si](C)(CCCOCC1CO1)OCC (centres undefined)
active: [2] 13.7 µM | [3] 7.7 µM | [4] 27.3 µM
not listed: [8] | [17] | [18] | [19] | [20]
inactive: all other assays above

CC(=O)N[C@@H](Cc1ccc(O)cc1)C(=O)O
inactive: [1] | [2] | [3] | [4] | [5] | [6] | [7] | [8] | [9] | [11] | [15]

CC(C)Cc1ccc(CC(=O)O)cc1
not listed: [10] | [12] | [13] | [14] | [18] | [19] | [20]
inactive: all other assays above

COc1ccc(N)c([N+](=O)[O-])c1
not listed: [10] | [12] | [13] | [14] | [18] | [19] | [20]
inactive: all other assays above

Cc1ccc2c(c1)CCCN2
not listed: [14] | [18] | [19] | [20]
inactive: all other assays above

CC[C@H]1OC(=O)[C@H](C)[C@@H](O[C@H]2C[C@@](C)(OC)[C@@H](O)[C@H](C)O2)[C@H](C)[C@@H](O[C@@H]2O[C@H](C)C[C@H](N(C)C)[C@H]2O)[C@](C)(O)C[C@@H](C)C(=O)[C@H](C)[C@@H](O)[C@]1(C)O
not listed: [10] | [12] | [13] | [14] | [18] | [19] | [20]
inactive: all other assays above

CC1CCCO1 (centres undefined)
not listed: [10] | [12] | [13] | [14] | [18] | [19] | [20]
inactive: all other assays above

CCCCCCCCCCCCCOC(=O)CCSCCC(=O)OCCCCCCCCCCCCC
not listed: [10] | [12] | [13] | [14] | [18] | [19] | [20]
inactive: all other assays above

Cc1ccc(Nc2c(F)cccc2Cl)c(CC(=O)O)c1
not listed: [10] | [18] | [19] | [20]
inactive: all other assays above

Cc1ccc(S(=O)(=O)NC(=O)NC2CCCCC2)cc1
not listed: [10] | [18] | [19] | [20]
inactive: all other assays above

CCC(=O)OCc1ccc(OC)cc1
inactive: [1] | [2] | [3] | [4] | [5] | [6] | [7] | [8] | [9] | [11] | [15]

C/C(C=O)=C\c1ccccc1
not listed: [14] | [18] | [19] | [20]
inactive: all other assays above

CC(C)COC(=O)COc1cc(Cl)c(Cl)cc1Cl
not listed: [10] | [18] | [19] | [20]
inactive: all other assays above

CCCCCCC(CO)CCCC (centres undefined)
not listed: [10] | [12] | [13] | [14] | [18] | [19] | [20]
inactive: all other assays above

CCOC(=O)c1c(N)sc2c1CCN(Cc1ccccc1)C2
active: [2] 29.8 µM | [3] 29.8 µM | [4] 26.6 µM
not listed: [8] | [13] | [14] | [15] | [18] | [19] | [20]
inactive: all other assays above

CNCc1ccc(NC(=O)c2c[nH]c3c2C(=O)CCC3)cc1
active: [2] 61.1 µM | [3] 54.5 µM | [4] 54.5 µM
not listed: [10] | [12] | [13] | [14] | [18] | [19] | [20]
inactive: all other assays above

O=C(O)CCCc1c[nH]c2ccccc12
not listed: [10] | [12] | [13] | [14] | [18] | [19] | [20]
inactive: all other assays above

Cc1cccc2sc(N)nc12
not listed: [18] | [19] | [20]
inactive: all other assays above

COc1ccc(C)cc1
not listed: [10] | [12] | [13] | [14] | [18] | [19] | [20]
inactive: all other assays above

COC(C)(C)OC
not listed: [10] | [18] | [19] | [20]
inactive: all other assays above

Cc1ccc(N(CCO)CCO)cc1
not listed: [10] | [18] | [19] | [20]
inactive: all other assays above

CC(CN(CCN(CC(C)OCCO)CC(C)OCCO)CC(C)OCCO)OCCO (centres undefined)
active: [2] 18.6 µM | [3] 10.5 µM | [4] 20.9 µM
not listed: [10] | [12] | [13] | [14] | [18] | [19] | [20]
inactive: all other assays above

CC(=O)C(C)=O
not listed: [10] | [12] | [13] | [14] | [18] | [19] | [20]
inactive: all other assays above

Cc1c[nH]c2ccccc12
not listed: [10] | [12] | [13] | [14] | [18] | [19] | [20]
inactive: all other assays above

O=C1NC(=O)c2cccc3cccc1c23
active: [4] 48.6 µM
not listed: [10] | [18] | [19] | [20]
inactive: all other assays above

Cc1ccc(Cl)cc1N
not listed: [10] | [12] | [13] | [14] | [18] | [19] | [20]
inactive: all other assays above

Nc1nc(-c2ccc([N+](=O)[O-])cc2)cs1
not listed: [10] | [12] | [13] | [14] | [18] | [19] | [20]
inactive: all other assays above

CC(C)(O)CCc1ccccc1
not listed: [10] | [18] | [19] | [20]
inactive: all other assays above

O=C1OC(=O)c2c(Br)c(Br)c(Br)c(Br)c21
not listed: [10] | [12] | [13] | [14] | [16] | [18] | [19] | [20]
inactive: all other assays above

COC(OC)OC
not listed: [11] | [18] | [19] | [20]
inactive: all other assays above

COc1cc(C(C)=O)ccc1OCCCN1CCC(c2noc3cc(F)ccc23)CC1
active: [2] 11.9 µM | [3] 18.8 µM | [4] 16.8 µM | [7] 21.1 µM | [8] 23.7 µM
not listed: [15] | [18] | [19] | [20]
inactive: all other assays above
